Eya2 phos inh = blocks the phosphatase activity of human Eya2; recombinant Eya2, OMFP fluorescence dephosphorylation (OMFP is methylfluorescein phosphate); Potency, µM (titrated, usually from 76.9 µM), actives largely listed as inhibitors; O00167; AID 488837; 330,000 tested, 0.006% active
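Eya2 (0.2 uM) preincubated 10 min at ambient with compound, then OMFP substrate added at 50 uM; 10 min reaction in 50 mM HEPES pH 7.5, 50 mM NaCl, 5 uM MgCl2, 0.05% BSA, 1 mM DTT. Fluorescence read at Ex 485/Em 525 nm.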
RGS4 inh = human RGS4 inhibition; P49798; Transcreener GDP fluorescence polarization, RGS4-accelerated GTP hydrolysis; Potency, µM (doses to about 114 µM), usual class: inhibitors; 390,000 tested, 0.039% active; AID 504845; note: nearly all actives have a fitted effect of over 75% in size
Target sequence (P49798 whole entry, looked up): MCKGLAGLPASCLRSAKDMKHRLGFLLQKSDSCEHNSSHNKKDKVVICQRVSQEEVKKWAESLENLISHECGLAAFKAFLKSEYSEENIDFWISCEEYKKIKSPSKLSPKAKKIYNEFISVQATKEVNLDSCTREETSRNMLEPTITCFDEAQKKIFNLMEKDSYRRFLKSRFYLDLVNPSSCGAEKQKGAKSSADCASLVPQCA
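MLSMR compounds (23 nl, pin-transferred) preincubated 10 min at room temperature with a 500nM (2x) first reagent, then RGS4 at 900nM (2x) plus Transcreener GDP mix added; fluorescence polarization (620/688 nm) read before and after 90 min at 30 °C.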
GALK inh = inhibitors of human galactokinase | P51570 | Purified GALK, Kinase-Glo residual ATP luminescence | Potency, µM (highest dose often 57.5 µM), actives largely listed as inhibitors | 270,000 tested, 0.007% active | AID 1868
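5 nM enzyme, 35 uM ATP, 100 uM galactose, 20 mM HEPES pH8.0, 5 mM MgCl2; 1 h RT; residual ATP by Kinase-Glo Plus luminescence, qHTS format.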
USP2a inh = USP2a (human) protease inhibition; O75604; USP2 core, Ub-CHOP2 coupled fluorogenic reporter, 485/531; Potency, µM (doses to about 38.3 µM), usual class: inhibitors; 330,000 tested, 0.01% active; AID 463254
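Cell-free coupled assay: 10nM USP2 core preincubated 30min RT with compound in Tris-HCl pH 8.0/CaCl2/CHAPS buffer, then 25nM Ub-CHOP2 and 25nM reporter substrate; fluorescence (Ex 485/Em 531) read after 60min RT, normalized to NEM inhibition, concentration-response curves fitted.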
rTrxR1 inhibitor = blocks rat thioredoxin reductase 1. recombinant rTrxR1, NADPH fluorescence consumption, selenite substrate. O89049. 390,000 tested, 1% active. Potency, µM (titrated, usually from 114 µM), hits mostly inhibitors; note: nearly all actives have a fitted effect of over 65% in size
Target sequence (O89049 whole entry, looked up): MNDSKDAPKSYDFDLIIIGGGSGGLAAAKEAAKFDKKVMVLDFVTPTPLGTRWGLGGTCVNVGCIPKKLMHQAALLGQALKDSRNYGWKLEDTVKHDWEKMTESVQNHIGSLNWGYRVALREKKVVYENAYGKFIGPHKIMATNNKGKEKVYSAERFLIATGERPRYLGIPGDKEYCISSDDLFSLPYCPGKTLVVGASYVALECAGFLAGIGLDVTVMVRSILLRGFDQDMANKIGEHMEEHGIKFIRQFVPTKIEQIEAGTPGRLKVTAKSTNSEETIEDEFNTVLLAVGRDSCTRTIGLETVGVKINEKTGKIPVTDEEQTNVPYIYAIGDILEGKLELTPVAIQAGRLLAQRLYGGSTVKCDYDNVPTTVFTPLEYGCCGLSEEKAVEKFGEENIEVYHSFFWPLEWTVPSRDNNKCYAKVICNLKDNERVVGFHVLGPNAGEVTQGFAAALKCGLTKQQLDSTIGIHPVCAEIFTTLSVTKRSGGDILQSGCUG
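Rat TrxR1 (90 nM in the dispensed reagent) was pre-reduced with 400 uM NADPH for 5 min at room temperature, then incubated with compound for 15 min. After 400 uM selenite was added, NADPH fluorescence (Ex 340/Em 450 nm) was followed for 8 min.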
TrxR1 substrate = substrates of rat thioredoxin reductase 1. O89049. purified TrxR1 substrate turnover, NADPH consumption readout. Potency, µM (top dose mostly 114 µM). 390,000 tested, 0.01% active; note: nearly all actives have a fitted effect of over 50% in size
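Rat TrxR1, dispensed at 90 nM, was prereduced with 400 uM NADPH (final) for 5 min at ~22 deg C, then incubated with compound 15 min before 400 uM selenite. A first-read NADPH fluorescence drop versus no-compound background flagged substrates.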
A number is an active result; – = inactive; ? = inconclusive; · = not tested or not shown; [ ] = remark or other dose. In the library only some 1% were active in any assay of this set; here they are far more common. Calls come from the whole dose curve; as a rule, active = well fitted curve in the direction sought with a large enough effect; inconclusive = small, poorly fitted or top-dose-only effect, or another doubt; inactive = no such curve, though single readings can be large; an effect the other way counts as inactive or inconclusive.

SMILES	Eya2 phos inh	RGS4 inh	GALK inh	USP2a inh	rTrxR1 inhibitor	TrxR1 substrate
O=C(C1COc2ccccc2O1)N1CCN(c2ccc(F)cc2)CC1 (stereo not drawn)	–	–	–	–	–	–
Brc1ccc(/C=C2\C=Cc3ccccc32)cc1	·	·	·	·	31.6µM	–
O=[N+]([O-])c1cccc(S(=O)(=O)N2CCN(c3nc(-c4ccccc4)nc4ccccc34)CC2)c1	·	–	·	·	–	–
COc1cc(/C=N/N2C(=O)CSC2=S)ccc1O	–	–	–	–	31.6µM	–
CCOC(=O)N1CCc2c(sc(NCc3cccc(F)c3)c2C(=O)Nc2ccc(OC)cc2OC)C1	·	?	·	·	–	–
O=C1CSC(=S)N1/N=C/c1cc(Br)c(O)c(Br)c1	?	?	–	–	79.4µM	–
CC(C)[C@H](NC(=O)OC(C)(C)C)c1nnc(S(=O)(=O)Cc2c(F)cccc2Cl)o1	–	?	–	–	0.71µM	–
CCOc1ccccc1N(C(=O)CNS(=O)(=O)c1ccccc1)C(CC)C(=O)NCc1ccco1 (stereo not drawn)	–	–	–	–	25µM	–
COc1ccc(Br)cc1/C=N/N1C(=O)CSC1=S	–	–	–	–	?	–
COc1cc2c(cc1OC)C(C1C(=O)CCCC1=O)N(C(=O)CCl)CC2 (stereo not drawn)	–	–	–	–	–	–
CCCN1C(=O)c2ccccc2NC1c1ccc(OC)c(COc2cccc(C)c2C)c1 (stereo not drawn)	·	–	·	·	–	–
Cc1cccc(NCCC(=O)c2ccc([N+](=O)[O-])cc2)c1C	–	–	–	–	4.5µM	–
CCCCCCC(=O)N(O)C1CC(=O)N(c2ccc(Br)cc2)C1=O (stereo not drawn)	–	?	–	–	22µM	–
S=c1ncc2n[nH]nc2[nH]1	·	·	·	·	–	–
O=C(NCCc1ccccc1)C(c1cccs1)N(C(=O)c1csnn1)C1CC1 (stereo not drawn)	–	–	–	–	–	–
Brc1ccc(C2Nc3cccc4cccc(c34)N2)o1	–	–	–	–	25µM	–
COc1ccccc1N1CSC2=C(C#N)C(c3ccc(SC)cc3)CC(=O)N2C1 (stereo not drawn)	–	?	–	–	13µM	–
Cc1cc(N(C)C)cc(C)c1/C=C/c1cc[n+](C)c2ccccc12	·	·	·	·	–	–
CCCC(C(=O)NCc1ccco1)N(Cc1ccco1)C(=O)CNS(=O)(=O)c1ccccc1 (stereo not drawn)	–	–	–	–	–	–
Oc1ccc(CNc2ccc(F)cc2)c2cccnc12	–	?	–	–	0.63µM	–
Cc1cc(C)cc(N2C(=O)C=CC2=O)c1	·	?	·	·	1.12µM	–
CCN1CCOC(=O)C1CC(=O)Nc1ccc(Br)cc1 (stereo not drawn)	·	–	·	·	71µM	–[11.4 µM]
Cc1ccc(C)c(NC(=O)C(Cc2ccccc2)N2Cc3ccccc3C2=O)c1 (stereo not drawn)	·	–	·	·	–	–
NC(=O)c1ccccc1NC(=S)NC(=O)CCc1ccccc1	–	?	–	–	–	–
O=S(=O)(c1cccc(F)c1)N1CCN(c2nc(-c3cccs3)nc3ccccc23)CC1	·	–	·	·	–	–
SMILES	Eya2 phos inh	RGS4 inh	GALK inh	USP2a inh	rTrxR1 inhibitor	TrxR1 substrate
COc1ccc(S(=O)(=O)Nc2cccc3cccnc23)c([N+](=O)[O-])c1	·	–	·	·	–	–[0.457 µM]
NC(=O)COc1ccc2cc(-c3ccccc3)c(=O)oc2c1	–	–	–	–	?	–
CC(=O)Nc1ccc(/C=C/c2sc3ccccc3[n+]2CCCCI)cc1	·	·	·	·	?	–
COC(=O)C1=C(C)NC(C)=C(C(=O)OCCSc2ccccc2)C1C (stereo not drawn)	·	38µM	·	·	·	·
Cc1ccc(C(=O)NC(=S)Nc2ccc(S(=O)(=O)N3CCN(C)CC3)cc2)cc1	–	–	·	–	50µM	–
O=C(c1ccc(-c2ccc([N+](=O)[O-])cc2)o1)N1CCN(S(=O)(=O)c2cccs2)CC1	–	–	·	–	44.7µM	–
CCOC(=O)N1CCN([N+]([O-])=NOc2cc(O/N=[N+](\[O-])N(C)C)c([N+](=O)[O-])cc2[N+](=O)[O-])CC1	·	–	·	·	28.2µM	–
O=[N+]([O-])c1cc(F)c2cccnc2c1O	–	–	·	–	45µM	–
CCN(CC)c1ccc(N=Cc2ccc([N+](=O)[O-])o2)cc1	–	?	–	–	3.2µM	–
COc1cc2nc(N3CCNCC3)nc(N)c2cc1OC	–	–	–	–	79µM	–
CCC(NC(C)C)C(O)c1ccc(O)c(O)c1 (stereo not drawn)	–	?	–	–	?	–
CC(C)(C)c1ccc(OCCn2c(CCNC(=O)C3CCCCC3)nc3ccccc32)cc1	·	–	·	·	–	–
CC(=O)c1ccc(NC(=O)/C=C/c2ccc(C)o2)cc1	·	–	·	·	22.4µM	–
O=C(O)/C(=C\c1ccco1)NC(=O)c1ccccc1	–	–	–	–	–	–
CC(NS(=O)(=O)c1ccccc1[N+](=O)[O-])c1ccccn1 (stereo not drawn)	·	·	·	·	–	–
COc1ccc(/C=C/c2c(-c3ccc(OC)cc3)oc3ccccc23)cc1	–	–	·	–	44.7µM	–
C1=Cc2ccccc2/C1=C\c1cccc(/C=C2\C=Cc3ccccc32)c1	·	·	·	·	20µM	–
CCOc1ccc(C2Nc3cccc4cccc(c34)N2)cc1OC	–	–	–	–	28µM	–
CCOC(=O)c1c(N)sc(=S)c2c1CCC2	–	–	–	–	71µM	–
COc1ccc(N2C(=O)CC(Sc3ncn[nH]3)C2=O)c(OC)c1 (stereo not drawn)	–	–	–	–	0.501µM	–
CC(C)NC(=O)c1cnc2sc(N3CCCCCC3)nn2c1=O	·	–	·	·	–	–
COc1ccccc1N1C(=O)C2C(c3ccccc3F)NN(C(=O)c3ccc(C)cc3)C2C1=O (stereo not drawn)	–	–	·	–	50µM	–
O=c1sc(/C=N/Nc2ccccc2)c(Cl)n1Cc1ccccc1	–	–	–	–	13µM	–
CCNc1ccc(Br)cc(C(=O)/C=C/c2ccc(Cl)cc2)c1=O	–	?	·	–	35µM	–
COC(=O)c1ccc(C(=O)N2CCCC(CNC(=O)c3ccc(F)cc3)C2)cc1 (stereo not drawn)	–	–	–	–	–	–

Screening results (PubChem BioAssay)
